Measurements as given in PubChem BioAssay AID504408 (Broad Institute, 2011).
Hit rate of the full screen: of about 300,000 compounds, about 5,200 (1.7%) were called active. This is one part of a sample in which actives are shown more often than they occur.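 The calls were made as follows: active = mean replicate activation of at least 50% with a set share of replicates each reaching 50%; inconclusive = only one of those two conditions met; inactive = mean below 50% and too few replicates reaching it.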

experiment: HSF-1 activators, primary screen, NIH3T3-HGL cells, MG132 stress, luminescence, single point (AID 504408); details: NIH3T3-HGL HSF-1 luciferase reporter, MG132, 8 h; at 9 µM; stronger effect = higher value; 100% = twice DMSO control signal;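 also: 0% = median of the neutral control wells and 100% = twice that signal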

activation, active:
COC(=O)c1sccc1NC(=O)COc1ccc(Cl)cc1 65.1%
CCOC(=O)C1C(=O)C=C(c2ccc(OC)cc2)CC1c1ccco1 (centres undefined) 285%
CCCCC(=O)N/N=C(\C)CC(=O)Nc1cc(Cl)ccc1OC 72.1%
CCOc1ccc2nc(C(=O)N3CCCC(C)C3)sc2c1 (centres undefined) 76.7%
COc1ccc(/C=C(\C#N)c2c[nH]c3ccccc23)cc1 69.3%
Cc1ccc(OCc2nc3ccccc3n2C)cc1 75.6%
CCCN(CCC)c1nc2c(C)cccn2c(=O)c1/C=C1/SC(=S)N(Cc2ccco2)C1=O 99%
CCc1c(C)sc(NC(=O)c2ccc(Br)o2)c1C(=O)OC 64.8%
Cc1ccc(-n2cc3ccc([N+](=O)[O-])cc3n2)cc1 59.2%
CC1CCN(C(=S)c2ccc(-c3ccc(Cl)cc3Cl)o2)CC1 52%
COc1ccc2c(c1OC)C(=O)OC2Nc1nc(-c2ccccc2)cs1 (centres undefined) 139%

activation, inactive:
Cc1ccc(NS(=O)(=O)c2ccc(C(=O)NCCCN3CCOCC3)cc2)cc1 -3.65%
CCOc1ccc(CCNC(=O)COC(=O)CCS(=O)(=O)c2ccc(C)cc2)cc1OCC 1.98%
NC(=O)c1ccsc1NC(=O)c1ccco1 26.5%
COc1cc(C2C(C(=O)c3cccs3)=C(O)C(=O)N2CCN2CCOCC2)ccc1OCCC(C)C (centres undefined) -4.43%
O=C(Cn1nc(CNc2ccc(Cl)cc2)[n+]2c1CCCCC2)c1ccc(Cl)cc1 19.7%
Cc1csc(NC(=O)c2ccc(C)s2)n1 -3.76%
COc1cc(C(=O)OCc2ccc([N+](=O)[O-])cc2)cc(OC)c1OC 12.4%
Oc1ccc(CN2CCN(c3ncccn3)CC2)cc1 7.28%
Cc1cccc([C@@H]2[C@@H]3C(=O)N(Cc4ccccc4)C(=O)[C@@H]3[C@]3(Cc4ccc(Cl)cc4)C(=O)N(c4cccc(Cl)c4)C(=O)N23)c1 13.8%
O=C(CNC(=O)c1cc2c(s1)CCC2)Nc1ccccc1Br 14.7%
O=C(Nc1ccc(N2CCCCC2)cc1)c1cc(S(=O)(=O)N2CCOCC2)ccc1F 12.6%
COC(=O)c1ccc(COC(=O)C2CCN(S(=O)(=O)c3c(Cl)cccc3Cl)CC2)o1 -1.35%
CN1C(=O)c2ccc(C(=O)Nc3ccc(Br)cn3)cc2C1=O -4.17%
COC(=O)c1ccc(COc2ccc(C#N)cc2)o1 10.5%
CCN1C(=O)[C@@H]2[C@@H](c3ccc(-c4cccc(Cl)c4)cc3)N3CCC[C@@]3(C(=O)OC)[C@@H]2C1=O 15%
CCOc1ccc(CCNC(=O)COC(=O)c2ccc(F)c(S(=O)(=O)N3CCOCC3)c2)cc1OCC -9.54%
Cc1ccc(S(=O)(=O)CCC(=O)OCC(=O)N(C)C2CCS(=O)(=O)C2)cc1 (centres undefined) 2.33%
COc1ccc(NC(=O)CN(C)C(=O)CC2CCCCC2)cc1 0.174%
COc1ccc(C2=NN(C(=O)CSc3nc(=O)n4ccc(C)cc4n3)C(c3ccc(C)cc3)C2)cc1 (centres undefined) 9.37%
O=C(c1ccc(NS(=O)(=O)c2ccc3[nH]c(=O)[nH]c3c2)cc1)N1CCCCC1 12.7%
CCCCN(C1CCS(=O)(=O)C1)S(=O)(=O)c1ccc(C(C)C)cc1 (centres undefined) 0.442%
Cc1ccc(N2CC(C(=O)N3CCC4(CC3)CC(=O)c3ccccc3O4)CC2=O)cc1C (centres undefined) -2.34%
COc1ccc(C(=O)OCC(=O)Nc2ccc3[nH]c(=O)[nH]c3c2)c(OC)c1OC 29.4%
O=C(Cc1ccc(-c2ccccc2)cc1)NC(c1ccccc1)c1ccccc1 0.938%
CC1C(=O)N2CCCc3cc(S(=O)(=O)NCc4ccc(F)cc4)cc1c32 (centres undefined) 5.48%
O=C(NCCNc1ccc([N+](=O)[O-])cc1Cl)c1ccccc1F 18.7%
O=C(c1cc(-c2ccc(Cl)s2)nc2ccccc12)N1CCOCC1 0.352%
COc1cccc(N2CC(NS(=O)(=O)c3ccc(Cl)cc3)CC2=O)c1 (centres undefined) 11.2%
COc1ccc(-c2csc(NC3OC(=O)c4ccccc43)n2)cc1 (centres undefined) 20.2%
Cc1ccc(CSCC(=O)N(C)CC(=O)Nc2cccc(F)c2)cc1 4.88%
Cc1ccc(-c2cn3cc([N+](=O)[O-])ccc3n2)cc1 29.6%
Cc1nc(=O)c(-c2ccccc2)c(C)n1-c1ccc(Br)cc1 1.48%
CC(=O)Nc1ccc(-c2csc(NC(=O)Nc3ccccc3)n2)cc1 -8.14%
CC(C)c1cc(C(=O)N/N=C/C(Br)=C/c2ccccc2)n[nH]1 40.2%
COc1ccc(NC(=O)c2cc(-c3cc(OC)c(OC)c(OC)c3)nc3ccccc23)c(OC)c1 -3.17%
O=C(NCCC1CCCCN1S(=O)(=O)c1ccc(F)cc1)C(=O)NC1CC1 (centres undefined) 3.8%
Cc1ccc2nc(N3CCN(C(=O)c4ccco4)CC3)sc2c1 12.9%
O=C(/C=C/c1ccc2c(c1)OCO2)NCc1cn2cc(Cl)ccc2n1 1.53%
Cc1ccc(NC(=S)NCCc2ccc(Cl)cc2)c(C)c1 21.9%
CC1(C)O[C@H]2CC(=O)OCC23[C@H]2CC[C@@]4(C)[C@H](c5ccoc5)OC(=O)[C@H]5O[C@]54[C@]2(C)C(=O)C[C@@H]13 (some centres undefined) 0.574%
COc1ccc(C)cc1NC(=O)CSc1nnc2ccc(-c3ccccn3)nn12 -10.8%
COc1ccc(CNC(=O)C(=O)N2CCC3(CC2)OCCN3S(=O)(=O)c2ccc(C)cc2)cc1 2.08%
COc1ccc(-n2c(SCC(=O)NCc3ccco3)nnc2-c2c[nH]c3ccccc23)cc1 7.75%
O=C(NCc1ccccn1)Nc1ccc(Cl)cc1 -2.45%
O=C(COc1ccccc1)Nc1cc2c3c(c1)CC(=O)N3CCC2 5.75%
CC1(C)C/C(=N/Nc2ccc([N+](=O)[O-])cc2[N+](=O)[O-])C(C)(C)O1 -1.15%
CN(CC(=O)Nc1cccc(F)c1)C(=O)C1CC(=O)N(CCc2ccccc2)C1 (centres undefined) -1.17%
Cc1ccccc1NC(=O)C(C)OC(=O)CCC(=O)N(CC(C)C)c1c(N)n(CC(C)C)c(=O)[nH]c1=O (centres undefined) -9.04%
